HEK293 tox: HEK 293 cell cytotoxicity; 94,000 tested, 6.6% active; Potency, µM (highest dose often 115 µM), usual class: inhibitors; HEK 293 viability, ATP luminescence (CellTiter-Glo), 48-72 h; also: nearly all actives have a fitted effect of over 60% in size
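Viability of HEK 293 cells, plated at 250 cells/well, was judged by cellular ATP after compound treatment for 48 or 72 hr. Luminescence was imaged 10 min after CellTiter-Glo addition at room temperature.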
NIH3T3 tox: cytotoxic compounds in NIH 3T3 cells; NIH 3T3 viability, CellTiter-Glo ATP luminescence, 48-72 h; Potency, µM (highest dose often 96.7 µM), hits mostly inhibitors; 94,000 tested, 4.3% active; AID 1345082; also: nearly all actives have a fitted effect of over 55% in size
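Luminescent ATP readout (CellTiter-Glo, 10 min RT) after 48 or 72 hr compound exposure of NIH 3T3 cells seeded at 400 cells/well in 1536-well format; quantitative HTS.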
FLuc inh: inhibitors of firefly (Photinus pyralis) luciferase. Potency, µM (top dose mostly 115 µM), most hits filed as inhibitors. P08659. 76,000 tested, 2.5% active. purified P. pyralis luciferase, luminescence, biochemical; also: nearly all actives have a fitted effect of over 65% in size
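Luminescence read by CCD imager after adding enzyme (10nM final) to wells holding compound, titrated in qHTS. Substrates 10uM each D-luciferin and ATP; buffer 50mM Tris acetate pH 7.5, 10mM Mg acetate, Tween-20, BSA.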
GPT2 inhibitor: inhibitors of human GPT2 alanine aminotransferase; Recombinant GPT2, coupled pyruvate oxidase/HRP Amplex Red fluorescence; Potency, µM (doses to about 57.7 µM), hits mostly inhibitors; 100,000 tested, 0.25% active; also: nearly all actives have a fitted effect of over 60% in size
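Recombinant GPT2 (10ng/uL) with 250uM a-KG and 2mM L-alanine, 30 min at room temperature, in HEPES pH 7.5 buffer. Pyruvate detected by pyruvate oxidase/HRP/Amplex Red fluorescence after 30 min in the dark; AOA (50uM) as positive control.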
hNpr1 antagonist: blocks ANP-stimulated signaling of human Npr1 receptor; HEK293 hNpr1 GloSensor cGMP, ANP-stimulated luminescence; Potency, µM (highest dose often 46.3 µM), actives largely listed as inhibitors; 76,000 tested, 1.6% active; AID 1347048; calls by dose curve; also: nearly all actives have a fitted effect of over 60% in size
Target sequence (P16066 whole entry, looked up): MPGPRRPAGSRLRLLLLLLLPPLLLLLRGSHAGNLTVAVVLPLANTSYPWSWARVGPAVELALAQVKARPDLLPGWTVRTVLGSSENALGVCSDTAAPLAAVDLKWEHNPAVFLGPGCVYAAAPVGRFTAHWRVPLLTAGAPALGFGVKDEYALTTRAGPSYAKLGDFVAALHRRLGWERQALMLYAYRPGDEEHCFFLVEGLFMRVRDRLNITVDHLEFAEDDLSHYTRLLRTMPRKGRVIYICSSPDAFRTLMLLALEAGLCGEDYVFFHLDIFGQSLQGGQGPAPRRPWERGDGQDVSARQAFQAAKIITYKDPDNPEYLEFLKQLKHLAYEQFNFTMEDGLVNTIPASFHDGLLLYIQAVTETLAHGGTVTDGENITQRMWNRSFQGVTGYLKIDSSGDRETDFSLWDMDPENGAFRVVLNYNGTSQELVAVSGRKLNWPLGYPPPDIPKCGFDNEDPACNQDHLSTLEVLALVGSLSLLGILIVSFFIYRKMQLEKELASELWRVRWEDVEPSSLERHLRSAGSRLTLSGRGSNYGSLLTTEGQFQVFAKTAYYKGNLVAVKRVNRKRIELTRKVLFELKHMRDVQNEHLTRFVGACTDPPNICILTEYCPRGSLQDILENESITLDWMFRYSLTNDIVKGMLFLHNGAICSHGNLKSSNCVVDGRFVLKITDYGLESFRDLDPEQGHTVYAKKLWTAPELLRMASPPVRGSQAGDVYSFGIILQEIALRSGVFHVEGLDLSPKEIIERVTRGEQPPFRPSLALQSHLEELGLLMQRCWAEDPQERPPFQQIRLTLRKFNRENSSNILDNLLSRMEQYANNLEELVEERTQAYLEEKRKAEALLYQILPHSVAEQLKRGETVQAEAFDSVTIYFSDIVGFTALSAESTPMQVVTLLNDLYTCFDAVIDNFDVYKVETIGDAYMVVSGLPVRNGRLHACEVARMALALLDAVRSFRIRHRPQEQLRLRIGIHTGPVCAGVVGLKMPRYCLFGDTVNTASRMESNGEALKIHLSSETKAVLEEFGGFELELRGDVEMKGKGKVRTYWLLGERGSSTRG
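HEK293 cells stably expressing human Npr1 and cGMP GloSensor pGS-40F, loaded 2 h with 2% GloSensor reagent, given compound 30 min at room temperature. Luminescence read before and 20 min after 0.1 nM hNppA.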
A number is an active result; n = inactive; u = inconclusive; x = not tested or not shown; [ ] = dose if it differs, or a comment. Hits are enriched below; roughly 10% of the tested compounds scored in any of these assays. Unless noted, calls follow the shape of the dose curve; as a rule, active = well fitted curve in the direction sought with a large enough effect; inconclusive = small, poorly fitted or top-dose-only effect, or another doubt; inactive = no such curve, though single readings can be large; an effect the other way counts as inactive or inconclusive.

SMILES	HEK293 tox	NIH3T3 tox	FLuc inh	GPT2 inhibitor	hNpr1 antagonist
O=c1[nH]c(C2CCCN(CC3CCCC3)C2)nc2ccc(F)cc12 (centres undefined)	31.6µM	39.8µM	n	n	n
CC(C)NC(=O)c1ccc2nnc(C3CCOCC3)n2c1	n	n	x	x	x
COCC1CN(C(C)=O)CC12CCN(C(=O)c1ccccc1OC)CC2 (centres undefined)	n	n	n	n	n
O=S(=O)(NCC1CN(CC2CC2)CC12CCCCC2)c1ccccc1 (centres undefined)	u	u	x	n	x
COc1cc(OC)cc(C(=O)NCCn2ccn3nc(-c4cccc(OC)c4)cc3c2=O)c1	n	n	18µM	n	n
COCCN[C@H]1[C@@H]2OC[C@@H](O2)[C@@H](NC(=O)Nc2cccc(OC)c2)[C@@H]1O	n	n	n	n	n
O=[S+]([O-])(c1ccccc1)N1CCc2nc(C3CC3)nc(-c3ccc(Cl)cc3)c2C1	n	n	n	n	n
Cc1nc2c(c(-c3ccc(O)cc3)n1)CN(C(=O)C(C)(C)C)CC2	u	u	n	n	n
COc1cccc(-c2cc(C(=O)N3CCC(C#N)CC3)c3cnn(C)c3n2)c1	n	n	x	x	x
COc1ccc(C2Cn3nnc(-c4noc(-c5ccccc5C)n4)c3CO2)cc1 (centres undefined)	n	n	n	n	n
CC(=O)N1CCN(C(=O)C2CCN(c3nccc(Nc4ccccc4Cl)n3)CC2)CC1	u	u	x	n	x
COc1ccc(C)cc1NC(=O)C1CC(=O)N(c2n[nH]c3cc(Br)ccc23)C1 (centres undefined)	45µM	u	n	n	n
c1ccc(Nc2cnc3ccc(N4CCOCC4)nn23)cc1	112µM	u	n	u	n
Cc1ccccc1-c1[nH]nc2ncc(-c3ccc(F)cc3)nc12	45µM	u	22µM	n	n
Cc1ccc(-c2ccc3nnc(CNC(=O)c4cc(F)ccc4Cl)n3n2)cc1	31.6µM	u	n	n	n
O=C(NC1CCCN(c2cc(-c3ccccc3)[nH]n2)C1)c1cc(Cl)ccc1F (centres undefined)	u	u	n	n	n
O=C(CC[C@H]1NC(=O)c2ccccc2NC1=O)NCCn1ccc2c(Cl)cccc21	n	n	n	n	n
COc1ccc(CNC(=O)c2ccc(-c3ccc(N4CCSCC4)nc3)cc2)cc1OC	u	u	u	n	10µM
Cc1ccc(NC(=O)Cn2c(-c3ccccc3)nc(C)cc2=O)cc1	u	u	n	n	n
O=C(NCc1ccccc1F)c1ccc2c(c1)CN(Cc1ccccc1F)CCO2	44.7µM	u	x	n	x
COc1ccc(-c2nnc3ccc(N4CCN(C(C)=O)CC4)nn23)nc1	n	u	n	n	n
Cc1cccc(C)c1-c1cc(C(=O)NCc2ccc(C(F)(F)F)cc2)c2cnn(C)c2n1	22.4µM	14.1µM	x	n	x
N#Cc1cccnc1-c1ccc(C(=O)N2CCC(NC(=O)c3ccccc3Cl)CC2)cc1	n	n	x	n	x
COC[C@@H]1CN(Cc2cccc(OC)n2)C[C@H]1C(=O)N(C)C	n	n	n	n	n
CCc1ccc(C(=O)N2CCC(C3CCN(S(C)(=O)=O)CC3)C2)cc1 (centres undefined)	n	n	n	n	n
SMILES	HEK293 tox	NIH3T3 tox	FLuc inh	GPT2 inhibitor	hNpr1 antagonist
O=C(CNC(=O)c1cccc(-c2ccc(C(F)(F)F)cc2)c1)NCc1ccccc1	u	u	x	n	x
Cc1ccc(-c2nc(C(=O)NCc3ccco3)no2)cc1	n	n	16µM	n	n
CC(C)c1noc(-c2cn(C3CCN(C(=O)Cc4ccc(Br)cc4)C3)nn2)n1 (centres undefined)	u	n	n	n	n
CCc1nc(CN2CCOC(c3ccc4cc(OC)ccc4c3)C2)no1 (centres undefined)	u	u	40µM	n[11.5 µM]	n
COc1ccc(CNC(=O)c2cc(-c3ccc(C(F)(F)F)cc3)nc3c2cnn3C)cc1	n	u	x	x	x
Cc1cc(C)cc(-c2ccc(CN3CCCC(NC(=O)c4ccccc4F)C3)cc2)c1 (centres undefined)	79µM	u	x	n	x
O=C(NCCc1ccccc1)C1CCN(c2nccc(Nc3ccccc3Cl)n2)CC1	u	u	x	n	x
O=C1Nc2ccccc2C12CCN(S(=O)(=O)c1cccs1)C2 (centres undefined)	89µM	u	n	n	n
CC(=O)Nc1ccc(S(=O)(=O)N[C@H]2C[C@@H](c3nc(-c4ccc(F)cc4)no3)N(C)C2)cc1	u	n	n	n	u
C=CCn1cc2c3c(cccc31)[C@H](CC(C)C)N[C@H](C(=O)NCCC)C2	50µM	71µM	n	n	n
O=C(Nc1ccncc1)c1ccnc(-c2nnc3ccc(N4CCOCC4)nn23)c1	n	89µM	n	u	n
COc1ccc(CN2Cc3cc(NC(=O)Cc4ccc(F)cc4)ccc3OC(C)C2=O)cc1 (centres undefined)	39.8µM	u	n	n	n
COC(=O)Nc1cc(Nc2cc(NC3CC3)c3ncc(C#N)n3n2)c(Cl)c(N2CCN(C)CC2)c1	x	x	x	n	x
O=C(NCCc1ccc(Cl)cc1)c1nc2sccn2c1-c1cccc(C(F)(F)F)c1	u	u	x	n	x
COc1ccc(CCC(C)=O)cc1	x	x	x	n	x
CN1CCC2(C1)CN(Cc1ccccc1)c1ccc(C(=O)NCCOc3ccccc3)cc12 (centres undefined)	32µM	u	n	n	n
CC1(COc2ccccc2)COc2ccc(C(=O)NCCOc3ccccc3)cc2N1 (centres undefined)	79µM	u	n	n	u
COc1ccc(N2CCN(c3nc(C(=O)NCc4ccccc4C)cs3)CC2)cc1	28.2µM	u	n	u	n
CS(=O)(=O)N1CCC(C2CCN(C(=O)Cc3cccnc3)C2)CC1 (centres undefined)	n	n	n	n	n
CC1(c2ccccc2)N(Cc2ccccc2)C(=O)OC12CCN(C(=O)c1cccc(O)c1)CC2 (centres undefined)	79µM	u	n	n	n
COc1ccc(-n2nc3n(c2=O)CCN(C(=O)c2ccc(C(F)(F)F)cc2)C3)cc1	n	32µM	x	n	x
CCOC(=O)C1=C(C)N=C2SC=C(CC(=O)Nc3cccc(OC)c3)N2C1c1cccc(OC)c1 (centres undefined)	u	u	n	n	n
COc1cccc(-c2noc(Nc3cc(C)cc(C)c3)n2)c1OC	u	u	20µM	n	n
